Source: PubChem BioAssay (EPA / NIEHS)
Calls of active or inactive are those of the source. How the source made its calls: active means hit-call score of the fitted dose curve at least 0.9, where 1 is the maximum; inactive means score below 0.9.

assay: ATG_GLI_CIS: Attagene CIS-FACTORIAL HepG2 Assay for human Zinc Finger Protein GLI1 (AID 2282945); conditions: HepG2, Attagene cis-factorial reporter mRNA, GLI element; actives raise or lower the signal
Procedure: ATG_CIS is a cell-based, multiplexed-readout assay that uses HepG2, a human liver cell line, with measurements taken at 24 hours after chemical dosing in a 24-well plate.ATG_GLI_CIS is one of 52 assay component(s) measured or calculated from the ATG_CIS assay. It is designed to make measurements of mRNA induction, a form of inducible reporter, as detected with fluorescence intensity signals by Reverse transcription polymerase chain reaction (RT-PCR) and Capillary electrophoresis technology.Data from the assay component ATG_GLI_CIS was analyzed into 1 assay endpoint. This assay endpoint, ATG_GLI_CIS, was analyzed with bidirectional fitting relative to DMSO as the negative control and baseline of activity. Using a type of inducible reporter, measures of mRNA for gain or loss-of-signal activity can be used to understand the reporter gene at the transcription factor-level as they relate to the gene GLI1. Furthermore, this assay endpoint can be referred to as a primary readout, because this assay has produced multiple assay endpoints where this one serves a reporter gene function. To generalize the intended target to other relatable targets, this assay endpoint is annotated to the dna binding intended target family, where the subfamily is zinc finger.
Human liver HepG2 cells are transiently transfected with multiple reporter transcription units (MRTUs) in 6-well plates using FuGene 6 reagent (Roche; 3 ml FuGene/1 mg DNA). The MRTU constructs are regulated by a cis-regulating element (promoter). […] A major difference between the CIS and TRANS system is that in CIS activities of endogenous TFs are measured, whereas the TRANS assay evaluates changes in activities of exogenous, chimeric NR-Gal4 proteins. […] At the end of 24 hour incubation, total RNA was isolated using TriZol reagent (Invitrogen). The isolated RNA is then reverse-transcribed using oligo(dT) primer and Mo-MLV reverse transcriptase (Invitrogen) with DNAse I (Ambion) treatment for 30 min. The one-tenth of the produced cDNA was amplified by PCR using Taq DNA polymerase (Invitrogen) and two reporter sequence-specific primers. The PCR products were fluorescently labeled by primer extension with 6-arboxyfluorescein (6-FAM) 5'-labeled reporter sequence-specific primer (2 min at 95 C, 20 s at 68 C and 10 min at 72 C) and these products were digested with 5U of HpaI (New England Biolabs) for 2h at 37 C. The fragments were purified using Qiaquick PCR columns (Qiagen), analyzed on an ABI 3130xL genetic analyzer (Applied Biosystems) with peak positions identified by using a set of X-rhodamine (ROX)-labeled MapMarker1000 molecular weight standards (BioVentures). The raw capillary electrophoresis data was processed using Attagraph software (Attagene).

outcome, inactive:
CCCCOCCOCCSC#N
c1ccc2sc(SN(C3CCCCC3)C3CCCCC3)nc2c1
COC(=O)Cc1cccc2ccccc12
CC(C)OP(=O)(CP(=O)(OC(C)C)OC(C)C)OC(C)C
[Ca+2]
O=C[C@@H](O)[C@H](O)[C@H](O)CO
Nc1nc2ccc([N+](=O)[O-])cc2s1
CC(C)[C@H]1CC[C@@H](C)CC1=O
O=C[C@H](O)[C@H](O)[C@H](O)CO
CN(C)CCOCCN(C)C
O=[N+]([O-])c1ccc(Nc2ccc(Nc3ccccc3)c(S(=O)(=O)O)c2)c([N+](=O)[O-])c1
NC(=O)NC1NC(=O)NC1=O (stereo not given)
CCCCCCCCCCCCN
Cc1ccccc1C=O
CC(C=O)Cc1ccc(C(C)C)cc1 (stereo not given)
CCCCCC(CO)CCC (stereo not given)
O=C(O)c1ccc(C(=O)O)cc1
CC(C#N)(CCC(=O)O)N=NC(C)(C#N)CCC(=O)O (stereo not given)
O=C1O[C@@H]2[C@@H](O)[C@H](O)O[C@@H]2[C@H]1O
OCc1cccnc1
CC(CN1c2ccccc2Sc2ccccc21)N(C)C (stereo not given)
CC1(C)OC[C@@H]2O[C@@]3(C(=O)O)OC(C)(C)O[C@H]3[C@@H]2O1
COCCOCCOCCOCCOCCO
COc1cc2ncnc(Nc3cccc(Cl)c3)c2cc1OC
CC1(C)C(=O)N(Br)C(=O)N1Cl
CC(C)c1ccc(C(C)C)cc1
Cc1ccc(S)cc1
CCCCCCCCCCCCCC(=O)O
CC1(C)[C@H](C(=O)OCc2cccc(Oc3ccccc3)c2)[C@@H]1C=C(Cl)Cl
OC[C@H]1O[C@H](O[C@]2(CCl)O[C@H](CCl)[C@@H](O)[C@@H]2O)[C@H](O)[C@@H](O)[C@H]1Cl
CC[Si](OC(C)=O)(OC(C)=O)OC(C)=O
CCCCCCCCCCCCCCCC(=O)O
O=C(OCc1ccccc1)C(=O)OCc1ccccc1
C=C(C)[C@@H]1CCC2=CC(=O)C[C@@H](C)[C@]2(C)C1
CC(=O)OCCOC(C)=O
Nc1cccc(S(=O)(=O)c2cccc(N)c2)c1
O=CCCc1ccccc1
O=C(O)c1cn(-c2ccc(F)cc2)c2cc(N3CCNCC3)c(F)cc2c1=O
C=C(C)C(=O)O
O=C(O)c1cccc([N+](=O)[O-])c1
